The nature of assay [1]: ACEA_ER_80hr: ACEA Biosciences xCELLigence Real-Time Cell Analysis on Estrogen Receptor Agonism for Proliferation (AID 2282667; active = hit-call score of the fitted dose curve at least 0.9, where 1 is the maximum). Particulars: T47D proliferation, impedance (xCELLigence), 80 h. The essentials:
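T47D human breast cells were seeded on electrode plates, monitored overnight, then exposed continuously to compounds in eight-point 1:4 dilutions from 100 uM (max 0.5% DMSO). Impedance-based growth was read at 80 h, fitted upward relative to DMSO.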

Assay [2] in a line: ATG_CRE_CIS: Attagene CIS-FACTORIAL HepG2 Assay for human cAMP Responsive Element (CRE) binding protein 3 (AID 2282926). Particulars: HepG2 CRE cis-reporter, Attagene multiplexed mRNA; actives raise or lower the signal. The essentials: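 Capillary electrophoresis of 6-FAM-labelled, HpaI-digested PCR products quantified reporter transcripts. These came from HepG2 transiently transfected with cis-element reporters and exposed to test chemicals for 24 hours, with DMSO defining baseline activity.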

Assay [3] addresses CCAAT/enhancer-binding protein beta (Homo sapiens) (UniProt P17676). Kind of assay: ATG_C_EBP_CIS: Attagene CIS-FACTORIAL HepG2 Assay for human CCAAT/Enhancer Binding Protein (C/EBP) beta (AID 2282927). Particulars: HepG2 Attagene cis-factorial transcription factor reporter; actives raise or lower the signal. The essentials:
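HepG2 transiently transfected with multiplexed reporter units under cis-regulatory promoters reporting endogenous C/EBPb activity. After 24 h exposure, reporter mRNA assayed by RT-PCR, fluorescent labelling, HpaI digestion and capillary electrophoresis; bidirectional fitting versus DMSO.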

The nature of assay [4]: ATG_CMV_CIS: Attagene CIS-FACTORIAL HepG2 Assay for human CMV (Internal Marker) (AID 2282928).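 Also: endpoint acts as a background internal control marker rather than a target.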 Particulars: HepG2 CMV promoter reporter, transcription factor profiling; actives raise or lower the signal. The essentials: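 Reporter transcripts from transfected HepG2 cells are isolated after 24 h of chemical dosing, reverse-transcribed and amplified. Fragments labeled with 6-FAM are cut with HpaI and quantified by capillary electrophoresis; DMSO defines baseline.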

Assay [5] can be described thus: ATG_DR4_LXR_CIS: Attagene CIS-FACTORIAL HepG2 Assay for human Liver X Receptor (LXR), DR4 submotif (AID 2282929). Particulars: HepG2 Attagene DR4 cis-reporter, mRNA transcription; actives raise or lower the signal. The essentials: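 HepG2 cells were transiently transfected with multiple cis-regulated reporter units and dosed for 24 hours. The DR4 reporter mRNA was quantified by RT-PCR, 6-FAM labelling and capillary electrophoresis. Bidirectional fits used DMSO as baseline.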

Assay [6] concerns the target Aryl hydrocarbon receptor (Homo sapiens) (UniProt P35869). Briefly: ATG_Ahr_CIS: Attagene CIS-FACTORIAL HepG2 Assay for human Aryl Hydrocarbon Receptor (Ahr) (AID 2282930). Particulars: HepG2 AhR cis-factorial reporter transcription; actives raise or lower the signal. The essentials: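 HepG2 cells transiently transfected with cis-element-driven multiplexed reporter units; endogenous AhR activity read as reporter mRNA 24 h after dosing, via RT-PCR, 6-FAM labelling, HpaI digestion and capillary electrophoresis. Bidirectional fit relative to DMSO.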

A short description of assay [7]: ATG_AP_1_CIS: Attagene CIS-FACTORIAL HepG2 Assay for human Activator Protein 1 (AP-1) (AID 2282931). Particulars: HepG2 Attagene cis-factorial AP-1 reporter mRNA; actives raise or lower the signal. The essentials: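 HepG2 cells transiently transfected with cis-element-driven reporter transcription units, dosed for 24 hours. Reporter mRNA measured by RT-PCR, 6-FAM labelling, HpaI digestion and capillary electrophoresis. Bidirectional fitting against DMSO baseline.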

The nature of assay [8]: ATG_BRE_CIS: Attagene CIS-FACTORIAL HepG2 Assay for human Bone Morphogenetic Protein (BMP) Response Element (BRE) (AID 2282933). The note with it: HepG2 BMP response element reporter, Attagene transcription factor profiling; actives raise or lower the signal. Put shortly: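 Multiplexed cis-reporter assay, HepG2, 24 h exposure. mRNA from reporter units quantified via RT-PCR/CE; DMSO baseline; bidirectional curve fit.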

For assay [9], the target named is Retinoic acid receptor alpha (Homo sapiens) (UniProt P10276). Kind of assay: ATG_DR5_RAR_CIS: Attagene CIS-FACTORIAL HepG2 Assay for human Retinoic Acid Receptor Alpha (RARE), DR5 submotif (AID 2282934).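 As to AC50: reporter responds to endogenous RAR alpha beta and gamma in HepG2 not RARA alone.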 Particulars: HepG2 Attagene cis-factorial RARE DR5 reporter, mRNA; actives raise or lower the signal. The essentials: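 HepG2 cells transiently transfected with multiplexed reporter units; DR5 cis-element drives reporter through endogenous transcription factors. After 24 h dosing, reporter mRNA quantified by RT-PCR, fluorescent labeling, HpaI digestion and capillary electrophoresis; bidirectional fitting versus DMSO.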

Assay [10] addresses Transcription factor E2F1 (Homo sapiens) (UniProt Q01094). Kind of assay: ATG_E2F_CIS: Attagene CIS-FACTORIAL HepG2 Assay for human E2F Transcription Factor 1 (AID 2282935). The note with it: HepG2 Attagene cis-reporter, E2F reporter RNA transcripts; actives raise or lower the signal. The essentials:
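Transient MRTU transfection of HepG2; 24 h compound exposure; RNA → oligo(dT) RT → PCR → FAM label → HpaI cut → CE fluorescence. Gain/loss of signal fit against DMSO.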

Assay [11] can be described thus: ATG_E_Box_CIS: Attagene CIS-FACTORIAL HepG2 Assay for human Enhancer Box (E-box) (AID 2282936). Particulars: HepG2 E-box cis-reporter transcription, actives raise or lower the signal. The essentials: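 Transiently transfected HepG2, endogenous TF-driven reporters, 24 h dosing. Readout: RT-PCR plus capillary electrophoresis of fluorescent reporter fragments. Gain or loss of signal fitted bidirectionally against DMSO baseline.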

Assay [12] in a line: ATG_M_61_CIS: Attagene CIS-FACTORIAL HepG2 Assay for M61 Transcription Factor (Internal Marker) (AID 2282937). Particulars: HepG2 Attagene CIS-FACTORIAL M61 internal marker reporter; actives raise or lower the signal. Put shortly: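 HepG2 cells transiently transfected with multiplexed cis-promoter reporter units reporting endogenous transcription factor activity, measured 24 h after dosing. Reporter mRNA quantified by RT-PCR and capillary electrophoresis; bidirectional fit against DMSO baseline.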

Assay [13] is described as follows: ATG_EGR_CIS: Attagene CIS-FACTORIAL HepG2 Assay for human Early Growth Response 1 (EGR1) (AID 2282938). Particulars: HepG2 Attagene CIS-FACTORIAL EGR reporter mRNA; actives raise or lower the signal. Put shortly:
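HepG2 cells transiently transfected with cis-element-driven multiplexed reporter units, dosed for 24 h. EGR1-element reporter mRNA quantified by RT-PCR, 6-FAM labelling, HpaI digestion and capillary electrophoresis; bidirectional fit versus DMSO.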

Assay [14] can be described thus: ATG_M_19_CIS: Attagene CIS-FACTORIAL HepG2 Assay for M19 Transcription Factor (Internal Marker) (AID 2282939). The note with it: HepG2 Attagene CIS-FACTORIAL M19 internal marker reporter; actives raise or lower the signal. The essentials: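 Signals come from fluorescence of labelled reporter-specific PCR fragments resolved by capillary electrophoresis, following 24 h treatment of HepG2 cells transfected with cis-promoter reporter units; activity was fitted in both directions relative to DMSO.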

Assay [15] can be described thus: ATG_ERE_CIS: Attagene CIS-FACTORIAL HepG2 Assay for Estrogen Response Element (ERE) (AID 2282940). Particulars: HepG2 ERE cis-reporter, Attagene RNA transcript; actives raise or lower the signal. The essentials:
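Fluorescence of capillary-separated, FAM-labelled reporter cDNA fragments indicates reporter mRNA levels in HepG2 cells exposed to chemicals for 24 h. Transient transfection with cis-regulated units; data fitted in both directions against DMSO.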

A short description of assay [16]: ATG_Ets_CIS: Attagene CIS-FACTORIAL HepG2 Assay for human Erythroblast Transformation Specific (ETS) (AID 2282941). The note with it: HepG2 ETS cis-reporter transcription, actives raise or lower the signal. The essentials: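 Bidirectional fit versus DMSO of reporter mRNA signal, detected by RT-PCR and capillary electrophoresis in HepG2 cells transiently transfected with cis-element reporters and dosed 24 h.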

Assay [17] deals with Hepatocyte nuclear factor 3-beta (Homo sapiens) (UniProt Q9Y261). Briefly: ATG_FoxA2_CIS: Attagene CIS-FACTORIAL HepG2 Assay for human Forkhead box A2 (FOXA2) (AID 2282942). The note with it: HepG2 cis-reporter transcription factor activity, 24 h; actives raise or lower the signal. Put shortly: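 HepG2 transiently transfected with a multiplexed cis-promoter reporter library read endogenous FOXA2 activity. After 24 h compound exposure, reporter mRNA was quantified by RT-PCR, HpaI digestion and capillary electrophoresis. Bidirectional fit against DMSO.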

A short description of assay [18]: ATG_FoxO_CIS: Attagene CIS-FACTORIAL HepG2 Assay for human Forkhead box O (FoxO) (AID 2282943). The note with it: HepG2 Attagene cis-reporter, FoxO element, mRNA; actives raise or lower the signal. The essentials:
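HepG2 cells transiently transfected with cis-element-driven reporter units report endogenous FoxO activity. After 24 h chemical exposure, reporter mRNA quantified by RT-PCR, fluorescent labeling, HpaI digestion and capillary electrophoresis; bidirectional fit versus DMSO.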

Assay [19] is described as follows: ATG_GATA_CIS: Attagene CIS-FACTORIAL HepG2 Assay for human GATA Binding Protein (AID 2282944). The note with it: HepG2 GATA cis-element reporter, Attagene multiplex mRNA; actives raise or lower the signal. Put shortly: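 After transfecting HepG2 cells with multiple cis-regulated reporter units, chemicals are dosed for 24 h; isolated RNA undergoes RT-PCR and fluorescent labeling before capillary electrophoresis, with activity expressed against DMSO.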

Assay [20] is described as follows: ATG_AP_2_CIS: Attagene CIS-FACTORIAL HepG2 Assay for human Activator Protein 2 (AP-2) (AID 2282932). Particulars: HepG2 AP-2 cis-reporter, Attagene transcription factor profiling; actives raise or lower the signal. Put shortly: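 Read-out: fluorescent reporter mRNA via RT-PCR and capillary electrophoresis, 24 h post-dose in transiently transfected HepG2. Endogenous factors drive cis-promoter reporters; gain or loss of signal fitted bidirectionally against DMSO.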

Data on four molecules can be found in PubChem BioAssay (EPA / NIEHS).

Structures are written as SMILES. Records with an inconclusive call do not appear. Active and inactive are the calls of the source. The calls were made as follows, unless noted: active = hit-call score of the fitted dose curve at least 0.9, where 1 is the maximum; inactive = score below 0.9.

Retinoic acid receptor alpha (Homo sapiens), sequence (P10276 whole entry, looked up): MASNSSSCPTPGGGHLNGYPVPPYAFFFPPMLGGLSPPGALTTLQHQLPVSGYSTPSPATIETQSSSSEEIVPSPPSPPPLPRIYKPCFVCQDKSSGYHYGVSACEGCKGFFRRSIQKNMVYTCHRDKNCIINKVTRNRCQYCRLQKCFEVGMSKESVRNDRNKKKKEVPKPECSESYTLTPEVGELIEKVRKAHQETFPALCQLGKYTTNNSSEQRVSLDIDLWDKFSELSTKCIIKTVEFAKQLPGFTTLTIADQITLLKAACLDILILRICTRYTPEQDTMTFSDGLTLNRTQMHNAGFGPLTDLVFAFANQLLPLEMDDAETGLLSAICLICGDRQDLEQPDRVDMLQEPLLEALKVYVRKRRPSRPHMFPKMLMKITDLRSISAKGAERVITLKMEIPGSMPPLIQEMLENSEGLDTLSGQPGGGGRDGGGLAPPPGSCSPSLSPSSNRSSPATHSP
CCAAT/enhancer-binding protein beta (Homo sapiens), sequence (P17676 whole entry, looked up): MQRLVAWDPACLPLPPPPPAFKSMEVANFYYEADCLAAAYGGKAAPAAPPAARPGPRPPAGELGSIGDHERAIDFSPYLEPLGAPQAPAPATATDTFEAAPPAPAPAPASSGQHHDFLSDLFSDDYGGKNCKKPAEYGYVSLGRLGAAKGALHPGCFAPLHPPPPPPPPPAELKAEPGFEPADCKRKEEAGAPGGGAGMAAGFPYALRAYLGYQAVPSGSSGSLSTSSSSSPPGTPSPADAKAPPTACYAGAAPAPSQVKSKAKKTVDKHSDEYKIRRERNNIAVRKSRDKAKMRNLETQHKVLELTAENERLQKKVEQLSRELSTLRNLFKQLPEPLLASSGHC
Transcription factor E2F1 (Homo sapiens), sequence (Q01094 whole entry, looked up): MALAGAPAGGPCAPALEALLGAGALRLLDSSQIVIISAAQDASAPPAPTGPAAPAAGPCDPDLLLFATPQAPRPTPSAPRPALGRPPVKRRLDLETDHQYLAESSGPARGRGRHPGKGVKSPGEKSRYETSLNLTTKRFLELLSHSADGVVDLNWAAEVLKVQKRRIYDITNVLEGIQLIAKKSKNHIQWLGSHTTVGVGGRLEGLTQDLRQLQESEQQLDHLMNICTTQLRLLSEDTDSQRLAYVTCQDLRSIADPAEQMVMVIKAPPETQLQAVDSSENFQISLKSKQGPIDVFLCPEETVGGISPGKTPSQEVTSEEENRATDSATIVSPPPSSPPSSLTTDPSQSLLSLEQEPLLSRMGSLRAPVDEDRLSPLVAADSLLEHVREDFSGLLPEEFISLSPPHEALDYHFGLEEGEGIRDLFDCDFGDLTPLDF
Hepatocyte nuclear factor 3-beta (Homo sapiens), sequence (Q9Y261 whole entry, looked up): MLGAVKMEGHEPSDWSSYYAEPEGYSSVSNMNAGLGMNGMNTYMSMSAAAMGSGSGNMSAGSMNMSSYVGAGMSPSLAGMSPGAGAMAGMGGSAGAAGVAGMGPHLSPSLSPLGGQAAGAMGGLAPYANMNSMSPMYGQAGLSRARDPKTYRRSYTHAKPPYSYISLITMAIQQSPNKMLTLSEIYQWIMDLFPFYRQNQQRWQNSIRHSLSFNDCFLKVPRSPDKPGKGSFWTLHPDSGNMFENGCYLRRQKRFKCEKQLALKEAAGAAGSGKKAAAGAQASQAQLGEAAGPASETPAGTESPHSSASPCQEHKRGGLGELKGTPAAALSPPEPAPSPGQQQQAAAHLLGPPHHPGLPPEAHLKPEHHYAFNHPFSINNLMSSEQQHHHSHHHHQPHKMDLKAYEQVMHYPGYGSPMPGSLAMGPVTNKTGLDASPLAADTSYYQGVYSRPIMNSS
Aryl hydrocarbon receptor (Homo sapiens), sequence (P35869 whole entry, looked up): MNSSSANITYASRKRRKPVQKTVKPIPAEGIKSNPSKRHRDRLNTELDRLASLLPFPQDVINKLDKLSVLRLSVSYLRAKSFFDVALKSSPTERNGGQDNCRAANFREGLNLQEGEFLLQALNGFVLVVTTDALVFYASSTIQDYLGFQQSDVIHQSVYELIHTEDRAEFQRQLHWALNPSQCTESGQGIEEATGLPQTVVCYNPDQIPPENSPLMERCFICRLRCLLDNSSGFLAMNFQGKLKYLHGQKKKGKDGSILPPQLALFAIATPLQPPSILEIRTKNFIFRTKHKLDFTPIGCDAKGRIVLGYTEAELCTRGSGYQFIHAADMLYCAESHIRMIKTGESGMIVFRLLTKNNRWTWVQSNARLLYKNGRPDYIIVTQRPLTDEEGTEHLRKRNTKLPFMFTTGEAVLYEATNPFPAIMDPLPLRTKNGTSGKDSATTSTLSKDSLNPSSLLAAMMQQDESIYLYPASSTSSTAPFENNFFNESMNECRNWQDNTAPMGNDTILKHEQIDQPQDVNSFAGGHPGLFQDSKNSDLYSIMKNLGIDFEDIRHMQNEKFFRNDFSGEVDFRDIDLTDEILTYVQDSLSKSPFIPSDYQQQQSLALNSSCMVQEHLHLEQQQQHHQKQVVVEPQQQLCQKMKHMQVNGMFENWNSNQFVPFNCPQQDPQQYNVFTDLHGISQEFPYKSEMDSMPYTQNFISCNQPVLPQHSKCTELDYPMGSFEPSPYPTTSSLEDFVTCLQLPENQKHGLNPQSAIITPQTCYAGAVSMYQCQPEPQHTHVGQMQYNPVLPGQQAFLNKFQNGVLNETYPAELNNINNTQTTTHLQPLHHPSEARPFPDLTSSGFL

One may read the AC50 as the midpoint of the concentration-response curve, whichever way the signal moves. Turning to `Cc1ccc(S(=O)(=O)C(I)I)cc1`, the result in assay [1], in assay [3], in assay [4], in assay [5], in [8] and in assay [10] was inactive. Besides, the outcome in assay [12], in assay [13], in assay [14] and in assay [15] was inactive. The AC50 was 8.93 µM (active) in [2]; 27.5 µM (active) in [6]; 51.7 µM (active) in [7]; 8.88 µM (active) in assay [9]; 24.3 µM (active) in assay [11]; 8.59 µM (active) in assay [16]. Further, the AC50 is 43.7 µM (active) in assay [17], 5.14 µM (active) in assay [18] and 8.85 µM (active) in assay [19].

For the molecule `Oc1ccc(C2(c3ccc(O)c(C4CCCCC4)c3)CCCCC2)cc1C1CCCCC1`, the outcome in assay [1], in assay [2], in assay [3], in [6], in [20] and in assay [8] was inactive. In addition, the result in assay [10], in [11], in assay [12], in [15] and in [18] was inactive. In addition, the half-maximal activity concentration (AC50) in assay [4] is 8.9 µM (active); in [5], 2.73 µM (active); in assay [7] it was 33.4 µM (active); in assay [9], 8.25 µM (active); in assay [13], 8.92 µM (active); in [14], 8.87 µM (active). The AC50 in assay [16] is 16.5 µM (active); in assay [17] it was 60.1 µM (active); in assay [19], 8.81 µM (active).

For `CCn1c2ccccc2c2ccccc21`, the molecule was classed as inactive in assay [1], in assay [2], in assay [3], in [5], in assay [6] and in assay [20]. For the same molecule, the call in assay [10], in assay [11], in assay [12], in assay [13], in [14] and in assay [15] was inactive. Moreover, the molecule was classed as inactive in [17], in assay [18] and in assay [19]. Besides, the AC50 in assay [4] was 57.4 µM (active); in [7], 164 µM (active); in [8], 159 µM (active); in [9], 25.8 µM (active).

As to `CCN(CC)c1ccc(C=O)c(O)c1`, the molecule was called inactive in [1], in assay [2], in assay [3], in [4], in assay [6] and in assay [7]. The call in assay [20], in assay [8], in [9], in assay [10], in [11] and in [13] was inactive. The result in [15], in [16], in assay [17], in assay [18] and in assay [19] was inactive. For the same molecule, the AC50 in assay [5] is 67.2 µM (active).
